High-throughput results (PubChem)
Only some compounds are listed: those with a hit (about 4.8% of all), similar ones and a draw of the others.
PfHsp90 yeast 2: growth inhibition of PfHsp90-expressing yeast, primary screen, antimalarial PfHsp90 inhibitor project, S. cerevisiae, BacTiter-Glo luminescence, single point, set 2. inhibition, % at 9.4 µM. 310,000 compounds, 0.32% hits. BacTiter-Glo ATP, 48 h; yeast lacking PDR1 and PDR3 efflux regulators. AID 504621, 2011;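 active = every replicate shows inhibition above about 80%, whatever the replicate mean, limit read from the data; inconclusive = mean inhibition reaches the set limit but some replicate falls short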;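 also: 0% = DMSO neutral controls and 100% = 20 µM radicicol positive controls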
TIM10 inh: growth inhibitors of isogenic TIM10 control yeast, primary screen, counter-screen for tim10-1 yeast inhibitor project, luminescence, uHTS; S. cerevisiae TIM10 strain growth, BacTiter-Glo luminescence, 24 h; inhibition, % at 10 µM; 330,000 compounds, 1.4% hits; AID 463195, 2010;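 active = inhibition of 40% or more at the single tested concentration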;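 also: wild-type TIM10 isogenic control strain grown at permissive 25 °C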
tim10-1 inh: growth inhibitors of tim10-1 mutant yeast, primary screen, luminescence, uHTS | inhibition, % at 20 µM | AID 463190, 2010 | 330,000 compounds, 2.2% hits | S. cerevisiae tim10-1 ts strain growth, BacTiter-Glo, 24 h;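 active = inhibition of at least 40%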;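 also: mutant grown at 25 °C; 0% = DMSO wells with yeast and 100% = wells holding no yeast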
NALP1 inh: NALP1 inflammasome inhibitors in reconstituted yeast, colorimetric, S. cerevisiae, triplicate retest; S. cerevisiae NALP1/ASC/caspase-1 growth, X-gal OD620, 72 h; inhibition, % at 10 µM; 280,000 compounds, 0.61% hits; in the data active = inhibition mostly above about 24%, no sharp cut-off; inactive = mostly below about 32%
tim23-1 inh: growth inhibitors of tim23-1 mutant yeast, primary screen, luminescence, uHTS. 330,000 compounds, 1.3% hits. S. cerevisiae tim23-1 growth, BacTiter-Glo luminescence, 24 h. inhibition, % at 20 µM;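 active = growth inhibition of the mutant yeast at or above 50%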;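 also: temperature-sensitive mutant grown at 25 °C; plate controls were DMSO-treated mutant yeast for no effect and medium wells lacking yeast for full effect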
SKKanGAS inh: S. pyogenes SKKanGAS growth inhibitors in kanamycin, primary screen, streptokinase expression inhibitor project, SKKanGAS strain, BacTiter-Glo luminescence | 6 h | 300,000 compounds, 1.3% hits | inhibition, % at 7.5 µM;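 active = mean replicate score, as percent of positive control median, at least 50; inconclusive = mean below 50 but one replicate at or above 50; inactive = mean and every replicate below 50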;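 also: strain carries kanamycin resistance gene driven by streptokinase promoter and grows in 40 µg/ml kanamycin; loss of luminescence reflects streptokinase promoter inhibition or plain growth inhibition; 0% = median of DMSO wells and 100% = positive control at its reference dose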
tim10-1 conf: growth inhibitors of tim10-1 mutant yeast, confirmation, single concentration, luminescence, S. cerevisiae; shares compounds with tim10-1 inh; S. cerevisiae tim10-1 ts strain growth, BacTiter-Glo, 24 h; inhibition, % at 20 µM; 7,400 compounds, 56% hits; AID 463213, 2010;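 active = inhibition of yeast growth at or above a set limit in either of two repeat tests at 20 µM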;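 also: tim10-1 mutant grown at permissive 25 °C to find synthetic lethal compounds; 0% = DMSO yeast wells and 100% = medium wells without yeast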
TIM10 conf: growth inhibitors of wild-type TIM10 yeast, confirmation, counter-screen for tim10-1 synthetic lethality project, single concentration, luminescence, S. cerevisiae | AID 463215, 2010 | shares compounds with TIM10 inh | 4,600 compounds, 63% hits | inhibition, % at 10 µM | S. cerevisiae tim10 strain growth, BacTiter-Glo luminescence, 24 h;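 active = inhibition of yeast growth at or above a set limit in either of two replicates at 10 µM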;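 also: this counterscreen used the strain with wild-type TIM10; 0% = yeast with DMSO and 100% = medium wells lacking yeast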
tim23-1 conf: tim23-1 mutant yeast growth inhibitors, confirmation, luminescence, single concentration; S. cerevisiae tim23-1 growth, BacTiter-Glo luminescence, 24 h; 4,400 compounds, 83% hits; AID 463218, 2010; shares compounds with tim23-1 inh; inhibition, % at 20 µM;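 active = inhibition above about 39% in either of two replicate wells at 20 µM, limit read from the data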;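 also: temperature-sensitive tim23-1 mutant grown at 25 °C; 0% = DMSO wells with yeast and 100% = medium wells without yeast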
* marks the source's active call; other numbers are inactive results; ? = inconclusive; · = no result given.

SMILES	PfHsp90 yeast 2	TIM10 inh	tim10-1 inh	NALP1 inh	tim23-1 inh	SKKanGAS inh	tim10-1 conf	TIM10 conf	tim23-1 conf
CC(C)(C)NC(=O)/C=N/O	21.1	9.1	-4.0	23.8	6.7	-18.6	·	·	·
CCc1ccccc1NC(=O)CNC(=O)c1ccc(OCc2cn3ccccc3n2)cc1	-1.9	-35.2	-15.1	·	-10.6	·	·	·	·
CC(Cc1cccs1)NC(=O)Nc1ccc(Cl)c(Cl)c1 (stereo unspecified)	-9.6	58.7*	47.4*	1.1	51.8*	27.7	51.7*	61.8*	54.0*
O=C(O)/C=C/C(=O)NNc1ncnc2ccccc12	-2.6	-22.7	-11.3	·	9.2	1.9	·	·	·
Cc1ccc(S(=O)(=O)/N=C(\Sc2ccccc2)c2ccccc2)cc1	20.0	29.3	51.4*	-3.6	52.3*	-2.4	33.4*	·	61.9*
CN1CCN(C(=O)c2ccc(CSc3ccc(Cl)cc3)cc2)CC1	-8.3	7.9	10.0	41.0	8.2	4.0	·	·	·
CC(C)Cc1nc2oc3c(Cl)ncnc3c2c2c1CCC2	-37.1	37.4	49.7*	18.4	55.2*	-9.0	36.0*	·	55.2*
CCOc1ccc(/C=C/[N+](=O)[O-])c2ccccc12	-61.1	64.9*	50.7*	29.0	73.1*	3.2	-8.6	55.1*	-108.2
COCCn1c(SCC(N)=O)nc2c(c1=O)SC(C)C2 (stereo unspecified)	8.1	3.6	-7.2	30.1	-9.3	-2.7	·	·	·
Cc1ccc(C(=O)OCn2ncc(Cl)c(Cl)c2=O)cc1	95.8*	72.2*	75.0*	-7.3	79.0*	6.6	77.7*	69.9*	70.9*
Cc1ccc(O)c(-c2cc(C(F)(F)C(F)F)[nH]n2)c1	0.4	33.1	23.9	-2.7	28.1	-12.9	·	·	·
Cc1ccc2c(c1)C(=O)C(=O)N2c1ccc(C(F)(F)F)cc1	-19.7	2.0	8.4	·	26.0	·	·	·	·
Cc1cc2c(s1)c1cnn(Cc3ccccc3F)c(=O)c1n2C	-14.6	0.0	23.1	16.1	1.9	2.8	·	·	·
O=S(=O)(c1cccc(C(F)(F)F)c1)c1ccc(O)cn1	2.0	10.8	2.0	·	2.1	-6.2	·	·	·
COc1ccc(/C=C/c2nc3ccccc3n2C)cc1	22.0	70.2*	56.8*	20.3	66.0*	66.0*	49.2*	67.3*	46.6*
CC1=C(C(=O)NCc2ccccc2)C(c2cc(Br)cc(Br)c2OC(C)C)NC(=O)N1 (stereo unspecified)	·	20.2	13.5	2.8	18.4	0.0	·	·	·
COc1ccc(S(=O)(=O)N2CCN(C(=O)c3cc4c(s3)CCCC4)CC2)cc1	-23.2	21.7	53.6*	·	50.0*	·	38.8*	·	56.6*
CCCOc1ccc(N)cc1N	-19.6	21.8	49.7*	-0.5	56.5*	9.7	18.9	·	36.0
O=C1C2C3C=CC(C4CC34)C2C(=O)N1/N=C/c1ccc([N+](=O)[O-])o1 (stereo unspecified)	-37.6	45.1*	67.1*	-4.5	75.8*	6.9	54.9*	46.5*	74.0*
Cc1nn(C)c(C(=O)Sc2cccc(Cl)c2)c1[N+](=O)[O-]	-9.6	32.2	46.5*	·	61.3*	-8.6	65.1*	·	83.8*
CCNC(=S)NNC(=O)c1cc(CC(C)C)nc2ccccc12	7.5	16.4	32.6	17.0	13.3	2.1	·	·	·
CCOc1cc(/C=C2/SC(=S)N(CC3CCCO3)C2=O)ccc1O (stereo unspecified)	10.9	-3.2	-1.3	2.6	4.1	7.0	·	·	·
Cc1ccc(N2C(=O)[C@@H]3C(C(=O)CCN4C(=O)c5ccccc5C4=O)=NN[C@@H]3C2=O)cc1	-14.4	3.6	4.5	18.5	12.4	8.0	·	·	·
Brc1ccccc1/C=N/Nc1ccccn1	-34.8	19.4	15.6	-18.3	15.4	1.1	·	·	·
COc1ccc(-c2cc3nc(C)n(N)c(=O)c3s2)cc1	?	58.2*	64.8*	·	69.3*	88.4*	66.2*	47.9*	68.2*
SMILES	PfHsp90 yeast 2	TIM10 inh	tim10-1 inh	NALP1 inh	tim23-1 inh	SKKanGAS inh	tim10-1 conf	TIM10 conf	tim23-1 conf
CC(C)c1ccc(C(O)P(=O)(OC2CCCCC2)OC2CCCCC2)cc1 (stereo unspecified)	·	34.0	43.9*	-5.6	57.6*	13.5	26.1	·	46.0*
Cc1nn(-c2ccccc2)c(C)c1/C=N/Nc1nc2ccccc2[nH]1	-8.2	48.2*	45.3*	3.1	51.8*	60.0*	17.8	18.9	41.2*
Cc1ccc(S(=O)(=O)N2CCN(CC(=O)Nc3ccc([N+](=O)[O-])cc3)CC2)cc1C	-7.8	28.3	26.5	30.7	15.1	-0.4	·	·	·
CC1=NN(c2ccccc2)C(=O)/C1=C/c1ccc(-c2ccc(C)c(C(=O)O)c2)o1	7.7	34.5	48.0*	·	65.7*	9.3	35.0*	·	58.8*
O=C(NCCN1CCOCC1)/C(=C\c1ccccc1F)NC(=O)c1ccccc1	8.4	-6.8	13.4	11.6	11.7	-3.6	·	·	·
O=C(N/N=C\c1ccc(O)c([N+](=O)[O-])c1)C1COc2ccccc2O1 (stereo unspecified)	0.2	9.2	4.9	-1.5	11.0	-5.0	·	·	·
N#CCC(=O)Nc1ccc(C(=O)OCC(=O)NC(=O)Cc2ccccc2)cc1	·	-9.9	-11.8	·	-12.3	-8.1	·	·	·
O=C1C2C(C(=O)N1/N=C/c1ccc([N+](=O)[O-])o1)C1C=CC2C12CC2 (stereo unspecified)	4.0	43.5*	56.5*	49.3	63.9*	10.0	49.8*	-14.0	62.5*
O=C(COC(=O)c1ccc([N+](=O)[O-])o1)NCc1ccccc1	1.2	-215.9	-199.4	·	-57.1	·	·	·	·
CC(=O)Nc1ccc(S(=O)(=O)N2CCN(c3cc(C)ccc3C)CC2)cc1	1.6	34.7	59.8*	29.7	53.9*	-6.0	49.5*	·	46.9*
